About 2,000 (36%) of roughly 5,500 compounds were called active. Not shown: some 18% with an inconclusive outcome. Cut-off read from the data, not from the text of the source: active = normalized growth mostly below about 0.91 (no sharp cut-off); inconclusive = no clear call, values can overlap the other calls; inactive = mostly above about 0.92. This is one part of the list.
Assay: chemical genetic growth profiling, strain panel (AID 1159580);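 note: tested at 20 µM; growth read once vehicle control cultures reached saturation at 30 °C; 1 = growth at the plate median or of vehicle wells; lower values mean less growth of the strain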
Conditions: growth OD

Measured: normalized growth

Cc1cc(=O)n2c(-c3ccc(Cl)cc3)csc2n1
active: S. cerevisiae deletion strains, locus YML094W, strain GIM5, stronger effect = lower value 0.864
inactive: S. cerevisiae deletion strains, locus YAL013W, strain DEP1, stronger effect = lower value 0.975 | S. cerevisiae deletion strains, locus YBR229C, strain ROT2, stronger effect = lower value 0.954 | S. cerevisiae deletion strains, locus YCL061C, strain MRC1, stronger effect = lower value 0.951 | S. cerevisiae deletion strains, locus YDL101C, strain DUN1, stronger effect = lower value 0.936 | S. cerevisiae deletion strains, locus YDR150W, strain NUM1, stronger effect = lower value 0.976 | S. cerevisiae deletion strains, locus YEL061C, strain CIN8, stronger effect = lower value 0.931 | S. cerevisiae deletion strains, locus YGR078C, strain PAC10, stronger effect = lower value 0.96 | S. cerevisiae deletion strains, locus YHR030C, strain SLT2, stronger effect = lower value 0.712 | S. cerevisiae deletion strains, locus YHR087W, strain rtc3, stronger effect = lower value 0.927 | S. cerevisiae deletion strains, locus YJL187C, strain SWE1, stronger effect = lower value 0.965 | S. cerevisiae deletion strains, locus YJR043C, strain POL32, stronger effect = lower value 0.982 | S. cerevisiae deletion strains, locus YJR075W, strain HOC1, stronger effect = lower value 0.956 | S. cerevisiae deletion strains, locus YLR039C, strain RIC1, stronger effect = lower value 0.892 | S. cerevisiae deletion strains, locus YLR058C, strain SHM2 (second series), stronger effect = lower value 0.956 | S. cerevisiae deletion strains, locus YLR085C, strain ARP6, stronger effect = lower value 0.826 | S. cerevisiae deletion strains, locus YLR262C, strain YPT6, stronger effect = lower value 0.916 | S. cerevisiae deletion strains, locus YMR219W, strain ESC1, stronger effect = lower value 0.96 | S. cerevisiae deletion strains, locus YMR263W, strain SAP30, stronger effect = lower value 0.987 | S. cerevisiae deletion strains, locus YNL128W, strain TEP1, stronger effect = lower value 0.972 | S. cerevisiae deletion strains, locus YNL153C, strain GIM3, stronger effect = lower value 0.973 | S. cerevisiae deletion strains, locus YNL298W, strain CLA4 (second series), stronger effect = lower value 0.947 | S. cerevisiae deletion strains, locus YNL322C, strain KRE1, stronger effect = lower value 0.976 | S. cerevisiae deletion strains, locus YNR030W, strain Alg12, stronger effect = lower value 0.943 | S. cerevisiae deletion strains, locus YPL055C, strain LGE1, stronger effect = lower value 0.963 | S. cerevisiae deletion strains, locus YPL241C, strain CIN2, stronger effect = lower value 0.941 | S. cerevisiae deletion strains, locus YPR135W, strain CTF4, stronger effect = lower value 0.764 | S. cerevisiae strains, strain wild type, stronger effect = lower value 0.96
